# High-throughput results as filed in PubChem.
# HT1080NT lethal – kills 2HG-producing HT-1080-NT fibrosarcoma cells; AID 686970; Potency, µM (series often up to 46.1 µM), inactives show at the highest dose activity, negative = less viability, hits mostly cytotoxic; 360,000 tested, 1.6% active; HT-1080-NT fibrosarcoma viability, CellTiter-Glo ATP luminescence, 48 h;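 also: NT is the 2HG producing partner of a matched IDH1 knockdown line; potency is read from the fitted curve at half-maximal effect; 0% = DMSO-treated cells and -100% = media-only wells without cells; nearly all actives have a fitted effect of over 55% in size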
#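 HT-1080-NT fibrosarcoma cells (2HG-overproducing), 750 cells/well in RPMI with 5% FBS, dosed after 2 h and incubated 48 h at 37C. CellTiter-Glo luminescence normalized to DMSO and no-cell wells; concentration-response curves fitted and classed.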
# 12-LOX inh – inhibitors of human 12S-lipoxygenase ALOX12. purified 12hLO, xylenol orange hydroperoxide absorbance. Potency, µM (highest dose often 108 µM), inactives show at the highest dose activity change, negative = inhibition, most hits filed as inhibitors. 580,000 tested, 1.1% active. AID 1671190; also: potency is read from the fitted curve at half-maximal effect
# Target sequence (P18054 whole entry, looked up): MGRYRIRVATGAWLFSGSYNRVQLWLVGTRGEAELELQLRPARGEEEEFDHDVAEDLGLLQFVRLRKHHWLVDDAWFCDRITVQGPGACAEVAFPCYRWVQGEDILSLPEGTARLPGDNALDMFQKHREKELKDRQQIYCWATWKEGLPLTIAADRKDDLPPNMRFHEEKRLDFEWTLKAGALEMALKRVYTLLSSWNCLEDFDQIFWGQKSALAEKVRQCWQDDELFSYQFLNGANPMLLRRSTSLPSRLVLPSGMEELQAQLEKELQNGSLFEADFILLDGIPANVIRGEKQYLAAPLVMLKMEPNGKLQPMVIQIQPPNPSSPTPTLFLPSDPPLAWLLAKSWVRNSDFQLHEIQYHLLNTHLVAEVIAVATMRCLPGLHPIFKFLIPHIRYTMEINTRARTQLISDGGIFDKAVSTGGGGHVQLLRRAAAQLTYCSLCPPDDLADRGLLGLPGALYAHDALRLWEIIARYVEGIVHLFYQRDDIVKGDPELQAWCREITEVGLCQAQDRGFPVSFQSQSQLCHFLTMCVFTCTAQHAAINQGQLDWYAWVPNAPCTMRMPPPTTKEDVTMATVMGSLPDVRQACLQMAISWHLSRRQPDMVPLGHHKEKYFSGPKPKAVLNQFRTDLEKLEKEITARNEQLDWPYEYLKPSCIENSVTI
#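 Hydroperoxide product was detected by ferrous iron/xylenol orange as the 573 to 405 nm absorbance ratio. Arachidonic acid at 40 uM (final) was turned over for 30 min at room temperature by 150 nM human 12hLO, pH 7.0 Hepes buffer, after 15 min compound preincubation.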
# IL1B secr inh – blocks inflammasome-driven IL-1 beta release; AID 743279; activity change, % at 57.5 µM; THP-1 LPS/ATP IL-1B secretion, AlphaLISA, 16 h; active compounds read low; 360,000 tested, 4.7% active; in the data active = activity change below about -50%; inconclusive = mostly about -30% to -49%
#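 Secreted IL-1B measured by AlphaLISA bead assay after 16 h compound exposure of THP-1 cells; compounds (final up to 57.5 uM) added 1 h before LPS (250 ng/mL) and ATP (1.25 mM) stimulation; lower signal means less secretion.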
# TDP1 cell noCPT – qHTS for Inhibitors of human tyrosyl-DNA phosphodiesterase 1 (TDP1): qHTS in cells in absence of CPT; DT40 Tdp1-/- hTDP1 cells, no CPT, ATP luminescence, 48 h; Potency, µM (series often up to 46.2 µM), for the others: at the highest dose activity change, negative = growth inhibition, usual class: inhibitors; AID 686978, 2013; 420,000 tested, 15% active; also: potency is read from the fitted curve at half-maximal effect; nearly all actives have a fitted effect of over 55% in size
#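 Camptothecin absent (DMSO only). Human TDP1-complemented DT40 knockout cells, 400 cells/well, 37 °C for minimum 48 hr; ATP measured via CellTiter-Glo, 30 min dark incubation, luminescence.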
# TDP1 cell CPT – growth inhibition of DT40 Tdp1-/-;hTDP1 cells with camptothecin (screen for TDP1 inhibitors). chicken DT40 Tdp1-/-;hTDP1 cells + 20 nM CPT, ATP luminescence, 48 h. Potency, µM (top dose mostly 46.2 µM), without a hit: at the top dose activity change, negative = growth inhibition, most hits filed as inhibitors. 420,000 tested, 12% active; also: potency is read from the fitted curve at half-maximal effect; nearly all actives have a fitted effect of over 55% in size
#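 Chicken DT40 Tdp1-/- cells stably complemented with human TDP1 were seeded at 400 cells/well in medium containing 20 nM camptothecin, exposed to pin-transferred compounds, and grown at 37 °C for at least 48 hr. Viability was read as ATP luminescence.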
# HT1080 IDH1KD tx – kills HT-1080 cells with IDH1 knockdown; Potency, µM (doses to about 46.1 µM), inactives show at the highest dose activity, negative = toxicity, hits mostly cytotoxic; HT-1080 IDH1 knockdown viability, ATP luminescence, 48 h; 360,000 tested, 2% active;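 also: potency is read from the fitted curve at half-maximal effect; 0% = DMSO wells and -100% = cell-free medium wells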
#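 Cytotoxicity counter-line: IDH1KD HT-1080, 48 h, CellTiter-Glo. Curves classed by r2, magnitude and activity.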
# Numbers without * were called inactive; ? = inconclusive; / = no result given; [ ] = dose if it differs, or a comment. The full list was thinned out, with hits kept by preference. Unless noted, calls follow the shape of the dose curve; as a rule, active = well fitted curve in the direction sought with a large enough effect; inconclusive = small, poorly fitted or top-dose-only effect, or another doubt; inactive = no such curve, though single readings can be large; an effect the other way counts as inactive or inconclusive. Unless noted, % is scaled to controls: 0 for no effect and ±100 for the full control effect.
SMILES,HT1080NT lethal,12-LOX inh,IL1B secr inh,TDP1 cell noCPT,TDP1 cell CPT,HT1080 IDH1KD tx
CCOC(=O)/C=C1\CN(Cc2cc(OC)c(OC)c(OC)c2)S(=O)(=O)c2ccc(C(F)(F)F)cc21,0.0%,-28.9%,-25.8,11.6µM*,23.1µM*,-5.9%
NC(=O)CSc1cn(CCNC(=O)c2cccs2)c2ccccc12,-5.5%,7.6%[57.4 µM],41.0,-17.0%,-4.0%,6.5%
Cc1ccc(NC(=S)N(CCCN2CCCC2)Cc2cccn2Cc2ccc(Cl)cc2)cc1C,0.7%,-15.4%,-4.4,20.6µM*,?,-16.3%
O=C(Nc1ccncc1)c1ccc(SC(F)(F)F)cc1,/,-6.9%,/,/,/,/
COc1cc(-c2nc3cnccn3c2Nc2c(C)cccc2C)ccc1O,-21.4%,-1.1%,23.0,?,?,5.2%
CN1CCC(OC(c2ccccc2)c2ccc(Cl)cc2)C1 (stereo not drawn),-29.6%,-9.1%,/,20.6µM*,?,-16.0%
Cc1ccn2c(Nc3ccc4c(c3)OCCO4)c(-c3ccccc3O)nc2c1,/,-24.8%,/,?,?,/
COc1ccc(CCNC(=O)Cn2c(=O)nc(-c3ccccc3)c3cc(Cl)ccc32)cc1OC,/,-9.9%,/,?,?,/
COc1ccc(S(=O)(=O)NCC(c2cccnc2)N2CCN(c3ccccc3OC)CC2)cc1C (stereo not drawn),-2.7%,-2.8%,-28.2,?,?,-0.5%
COCCNc1nc2c(c(=O)n(C)c(=O)n2C)n1Cc1ccc(Cl)cc1Cl,/,3.4%,/,/,/,/
CCn1cc(C(=O)Nc2ncccc2O)c(=O)c2cc(F)c(N3CCN(C(=O)c4ccco4)CC3)cc21,4.7%,11.0%,-1.3,8.2µM*,13µM*,6.6%
COc1nc(-c2cccs2)cc(-c2ccc(C)cc2)c1C#N,?,3.2%,35.0,12.6µM*,10µM*,?
COc1ccc(-c2[nH]c3ccccc3c2SCCNC(=O)c2ccc(S(=O)(=O)N(C)C)cc2)cc1,/,-18.4%,/,2.59µM*,3.26µM*,/
O=C(CC(F)(F)F)NCCc1noc(-c2cccnc2)n1,/,38.5%,/,/,/,/
CN(C)S(=O)(=O)c1ccc(-c2cn3ccccc3n2)cc1,?,-21.6%,7.7,?,-29.5%,?
CCN(c1ccccc1)S(=O)(=O)c1ccc(OC)c(NC(=O)CCc2nc3ccccc3c(=O)[nH]2)c1,-8.6%,-16.1%,6.9,14.6µM*,18.4µM*,-10.0%
CCN(CC)c1ccc(/C=C/c2ccc3ccc(OC)cc3[n+]2CC)cc1,?,?,-82.6*,0.184µM*,0.0651µM*,?
O=C(NNc1ncnc2c1cnn2-c1ccccc1)C1CCCCC1,/,-0.1%,/,/,/,/
COc1ccc(/C=N/NC(=O)c2ccc(COCC(F)(F)C(F)F)cc2)cc1,4.4%,-14.5%,-11.8,-2.1%,6.4%,-8.1%
COc1ccc(/C=C2\CCc3ccccc3C2=O)cc1O,2.31µM*,?,9.7,0.82µM*,0.517µM*,4.11µM*
